Compound activity (PubChem)
Only a selection was taken, and hits are over-represented in it overall.
KDM5B inh: KDM5B demethylase inhibition; 220,000 compounds, 2.6% hits; KDM5B demethylase, FDH-coupled NADH fluorescence (FDH is formaldehyde dehydrogenase); Q9UGL1; Potency, µM (highest dose often 57.7 µM), hits mostly inhibitors; active means well fitted inhibition curve with a large enough effect; further: 0% is about no effect; nearly all actives have a fitted effect of over 70% in size
Target sequence (Q9UGL1 whole entry, looked up): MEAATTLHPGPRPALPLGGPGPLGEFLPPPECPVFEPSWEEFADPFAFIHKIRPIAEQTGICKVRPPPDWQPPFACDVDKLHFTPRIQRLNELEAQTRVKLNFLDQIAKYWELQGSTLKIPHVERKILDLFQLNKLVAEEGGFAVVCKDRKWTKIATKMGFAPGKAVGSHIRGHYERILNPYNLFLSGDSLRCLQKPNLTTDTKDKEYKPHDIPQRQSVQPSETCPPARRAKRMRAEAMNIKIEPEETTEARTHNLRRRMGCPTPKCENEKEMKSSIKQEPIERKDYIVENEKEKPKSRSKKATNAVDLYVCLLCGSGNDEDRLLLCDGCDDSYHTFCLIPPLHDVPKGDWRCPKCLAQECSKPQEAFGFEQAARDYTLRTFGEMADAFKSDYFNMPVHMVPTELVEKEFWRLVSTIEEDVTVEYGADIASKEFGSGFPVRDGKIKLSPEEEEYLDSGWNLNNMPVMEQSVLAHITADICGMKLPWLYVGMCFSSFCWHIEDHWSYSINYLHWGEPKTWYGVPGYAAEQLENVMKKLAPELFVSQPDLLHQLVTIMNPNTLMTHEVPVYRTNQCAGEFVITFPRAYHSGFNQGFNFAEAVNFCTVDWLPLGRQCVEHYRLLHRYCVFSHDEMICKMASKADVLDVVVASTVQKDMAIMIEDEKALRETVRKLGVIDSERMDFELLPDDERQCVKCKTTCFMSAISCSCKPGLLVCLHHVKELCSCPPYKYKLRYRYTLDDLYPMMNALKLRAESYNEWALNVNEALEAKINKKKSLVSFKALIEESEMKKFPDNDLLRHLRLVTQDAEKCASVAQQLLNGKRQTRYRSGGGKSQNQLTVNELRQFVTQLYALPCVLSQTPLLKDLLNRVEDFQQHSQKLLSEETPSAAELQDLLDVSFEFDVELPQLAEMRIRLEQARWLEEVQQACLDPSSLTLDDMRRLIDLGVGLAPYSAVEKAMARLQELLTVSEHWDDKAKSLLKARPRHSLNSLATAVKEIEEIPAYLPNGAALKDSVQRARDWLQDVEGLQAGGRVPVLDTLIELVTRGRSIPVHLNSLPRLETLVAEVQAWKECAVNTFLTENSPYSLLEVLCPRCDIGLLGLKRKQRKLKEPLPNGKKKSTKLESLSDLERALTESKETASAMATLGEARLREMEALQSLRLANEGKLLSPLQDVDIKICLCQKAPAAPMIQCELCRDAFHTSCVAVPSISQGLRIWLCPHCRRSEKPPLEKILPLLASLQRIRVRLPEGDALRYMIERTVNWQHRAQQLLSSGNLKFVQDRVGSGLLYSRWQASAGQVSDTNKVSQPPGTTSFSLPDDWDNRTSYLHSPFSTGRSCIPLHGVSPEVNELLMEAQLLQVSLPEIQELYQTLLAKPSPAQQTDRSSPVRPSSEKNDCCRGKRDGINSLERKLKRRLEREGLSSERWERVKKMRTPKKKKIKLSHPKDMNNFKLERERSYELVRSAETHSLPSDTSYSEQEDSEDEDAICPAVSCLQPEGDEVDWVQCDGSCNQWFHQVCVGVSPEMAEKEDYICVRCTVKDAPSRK
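qHTS format, multiple compound concentrations. Buffer 50 mM HEPES pH 7.5/0.01% Tween-20; 200 nM KDM5BΔAP final; 10 min compound preincubation; substrate-mix levels 12.5 µM peptide, 25 µM α-KG, 0.25 mM NAD⁺; 30 min RT; ΔRFU.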
Starred values were filed as active, the others as inactive; i = inactive. Potency means the concentration at half of the fitted maximal effect.

SMILES | KDM5B inh
C1=C(c2nc(-c3cccc4[nH]ncc34)cc3c2ccn3Cc2cccnc2)CCOC1 | i
CCCCc1oc2c(c(=O)c1CC)C(=O)CC(C)(C)C2 | i
O=C(Cn1ccn2nc(-c3ccccc3)c(CO)c2c1=O)Nc1ccccc1C(F)(F)F | 20µM*
CCN(CC)C(=O)Oc1ccc2oc(=O)c(-c3ccccc3)c(C)c2c1 | i
Cc1cc(C(=O)NCCc2ccccn2)sc1C | i
COc1ccc(CCNC(=O)c2c(C)noc2-c2cc(OC)cc(OC)c2)cc1 | i
CCC(=O)c1c[nH]c2ccccc12 | i
Cc1cc(C)c(CNC(=O)c2cc(-c3ccnn3C)cc3c2OCCN3C)c(=O)[nH]1 | 35µM*
Cc1ccc(C)c(N2CN(CCC3=CCCCC3)CNC2=S)c1 | i
CN(C)c1ccc(NC(=O)Cn2cccc2-c2nc(-c3ccc4c(c3)OCO4)no2)cc1 | i
COc1ccc(CN(CC(=O)NC2CCCC2)C(=O)CN2C(=O)COc3ccccc32)cc1 | i
CC(=O)C1C(c2ccccc2)c2c(noc2C)CC1(C)O (stereo not given) | i
COc1ccc(C(=O)NCC2Cn3cccc3C(=O)N2Cc2ccccc2)cc1 (stereo not given) | i
COCC1CCN(c2ncc(C(C)(C)C(=O)O)c(N3CCOCC3)n2)CC1 | i
Cc1noc(C)c1CC(=O)N1CCCC(c2nn(C)c(=O)n2-c2ccccc2)C1 (stereo not given) | i
O=C(CCC[C@H]1NC[C@@H]2C[C@H]1CN(Cc1ccccc1)C2)N1CCN(C2CCCC2)CC1 | i
COc1ccccc1-c1nnc([C@H]2CCN(Cc3ncc[nH]3)C2)o1 | 40µM*
Clc1cc(NCCOc2ccccc2)n2nccc2n1 | i
Cn1c(N2CCN(C(=O)C[C@H]3NC(=O)c4ccccc4NC3=O)CC2)nc2ccccc21 | i
O=C(Nc1ccccc1)[C@@H]1C[C@@H](c2ccc(F)cc2)N([S+](=O)([O-])c2ccccc2)C1 | i
COc1ccc(C(=O)N2C[C@@H]3C[C@H](C2)c2c(-c4ccc(NC(C)=O)cc4)ccc(=O)n2C3)cc1 | i
Cc1ccccc1C(=O)NC1CCN(c2nc3ncccc3o2)CC1 | 32µM*
C[S+](=O)([O-])c1ccc(-c2cc(C(=O)NCCc3ccc(Cl)cc3)nn3cccc23)cc1 | i
CSc1cccc(NC(=O)CN(C)S(=O)(=O)c2ccc3c(c2)n(C)c(=O)c(=O)n3C)c1 | i
Cc1cc(F)ccc1NC(=O)Cn1c(C)cc2nc3n(c(=O)c21)CCCCC3 | i
SMILES | KDM5B inh
CC(C)C[C@@H]1N[C@H](C(=O)N2CCOCC2)Cc2cn(CC3CC3)c3cccc1c23 | 35µM*
O=C(NNC(=O)c1cnccc1C(F)(F)F)c1cccc(Cl)c1 | i
O=C1CSc2ccc(C(=O)NCc3ccccc3)cc2N1 | i
Cn1c(CNC(=O)c2cc[nH]c2C2CCCNC2)nc2ccccc21 (stereo not given) | 32µM*
Cc1nc(-c2ccccc2)sc1CCNC(=O)C(=O)Nc1ccc2c(c1)OCCO2 | i
CC(C)(C)c1ccc(NC(=O)O[C@@H]2CO[C@H]3[C@@H]2OC[C@@H]3Nc2nccc(-c3ccc4c(c3)OCO4)n2)cc1 | 28µM*
CC(C)NC(=O)C1COC2(CCN(C(=O)c3ccc(F)cc3F)CC2)N1C(=O)c1ccc(F)cc1 (stereo not given) | i
Cc1cccc(C)c1-c1nc(C(=O)NCc2ccc3c(c2)OCO3)n2ccccc12 | 28µM*
CN(Cc1ccsc1)Cc1ccccc1C(F)(F)F | i
COc1ccccc1CNC(=O)C1CCCN(S(=O)(=O)c2cc(-c3noc(C)n3)ccc2C)C1 (stereo not given) | i
N#Cc1cccc(CN2C[C@@H](CO)[C@H](c3ccccn3)C2)c1 | 13µM*
CC(C)CNC(=O)N1CCCCCCNC(=O)[C@@H]2C[C@@H](c3nc(-c4cccnc4)no3)C[C@@H]21 | i
Clc1ccc(-c2nc(C3CC3)nc3c2CCN(Cc2ccccc2)CC3)cc1 | i
Cc1ccccc1-c1cc(-c2c(C)noc2C)cc2c1C(=O)N(C)C2 | i
Cc1csc(/C(C#N)=C\c2ccc(COc3ccc(Cl)cc3Cl)o2)n1 | i
O=C(NCCN1CCCCC1)c1ccc(-c2nnc3ccc(NC(=O)C4CCC4)cn23)cc1 | 22µM*
Cc1ccc(-c2cc3c(=O)n(CCNC(=O)Cc4ccsc4)ccn3n2)c(C)c1 | i
COc1ccc(S(=O)(=O)Nc2cc(C)cc(C)c2)c2cccnc12 | i
Cc1ccc(CNC(=O)c2c(C)noc2-c2ccc3c(c2)OCO3)o1 | 25µM*
COC(=O)Cc1ccc(OCc2ccccc2C#N)cc1 | i
COC[C@@H]1CN(C(=O)CCc2cccc(OC)c2)C[C@H]1c1nc(C)no1 | i
COc1ccc(CCN2C(=O)O[C@@H]3CN(c4nc(C)cc(C)n4)C[C@@H]32)cc1 | 18µM*
Cc1cccc(C(=O)NCC2Cn3cccc3C(=O)N2C)c1 (stereo not given) | i
COc1ccc(NC(=O)Cn2c(C)cc3nc4n(c(=O)c32)CCCC4)cc1OC | i
Cc1ccc(N2CC(C(=O)NCc3ccco3)CC2=O)cc1Cl (stereo not given) | i
SMILES | KDM5B inh
CCN(CC)c1cc(CCC(=O)NCCCN2CCOCC2)ccn1 | 25µM*
Cc1noc(C)c1CC(=O)N[C@@H]1CN(c2ccccn2)C[C@H]1CN(C)C | 32µM*
CN(C(=O)CSc1nncn1-c1ccccc1)c1ccccc1 | i
CS(=O)(=O)N(CC(=O)Nc1ccccc1C(=O)N1CCOCC1)c1ccc(F)c(Cl)c1 | i
CN1CCC(N2CC[C@H](c3nc4ccc(C#N)cc4[nH]3)C2)CC1 | 35µM*
O=C1NC2(CCN(Cc3ccsc3)C2)Oc2ccccc21 (stereo not given) | i
CC(C)Oc1ccc(C(=O)NC2CCN(Cc3ccccc3)CC2)cc1 | i
CCC(CC)NC(=O)Nc1cc(Cl)ccc1C | i
CC(C)(C)CNc1ccc(C(=O)N2CCC(CN3CCCC3=O)CC2)cn1 | 14µM*
O=C(Nc1cccc(C(=O)OCc2cc(=O)n3nc(C4CC4)sc3n2)c1)c1ccccc1 | i
O=c1cc(-c2cccnc2)oc2c(-c3ccccc3F)nccc12 | 35µM*
CC(=O)Nc1ccc(CN2CCC3(CC2)CC(=O)c2ccc(Cl)cc2O3)cc1 | i
O=C(c1ccc(Cl)s1)N1CCC2(CC1)CN(c1ccncn1)CC2CO (stereo not given) | i
COc1cccc(NC(=O)c2c(C)cc(C)cc2CC(C)(C)C(=O)O)c1 | i
Cc1cc2cc(-c3c(C)noc3C)nc(Nc3ccc(F)cc3)c2o1 | 32µM*
Cc1ccc(NC(=O)Cn2ccn3nc(-c4ccccc4)c(CO)c3c2=O)cc1 | i
CCOc1ccc(NC(=O)CSc2nnc(CNC(=O)c3c(F)cccc3Cl)o2)cc1 | i
COc1cccc(C(=O)N2CCC3(CC2)NC(=O)N(Cc2ccccc2)C3=O)c1 | i
Cc1cc(C)cc(C(=O)NCc2nnc3ccc(-c4ccccc4)nn23)c1 | 25µM*
Cc1occc1C(=O)Oc1ccc(-c2ccc(C#N)cc2)cc1 | i
COc1ccc(S(=O)(=O)N2CCC(c3nc4ccccc4[nH]3)CC2)cc1 | i
